Assay outcomes (PubChem BioAssay)
Sampled rows, rich in hits. Any-hit rate of the full collection: about 0.86%.
BJeLR viab HTS = BJeLR cell viability loss, primary screen, luminescence, CellTiterGlo ATP; hit rate 0.64% among 30,000; BJeLR fibroblasts viability, 48 h; HRASV12, hTERT and SV40 LT/ST transformed; viability loss activity score, % (no concentration beside the values); in the data active means viability loss activity score above about 50%;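 further: higher score means fewer live cells and less ATP luminescence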
A1 inhib = inducers of caspase activity in MEF A1-2A-BIM cells, primary screen, A1 inhibitor project, cell-based, CaspaseGlo luminescence. AID 2241, 2010. caspase activation, % (no concentration beside the values). hit rate 0.51% among 21,000. caspase-Glo luminescence, 3 h; percent of clofoctol signal, DMSO as zero;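 active means most replicate scores above 10, or exactly half above 10 with mean activity above 10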;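 further: effector caspase 3 and 7 activity cleaving a DEVD luciferin substrate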
The depositor's hits bear a star; nt = not tested or not shown.

SMILES	BJeLR viab HTS	A1 inhib
CC1=NOC(=O)/C1=C\C=C/c1ccccc1	-7	3
CCCCC1CCC(C(=O)Nc2c3c(nn2-c2ccc(F)cc2)CS(=O)(=O)C3)CC1 (centres undefined)	0	15*
O=C(O)C1C2C=CC(O2)C1C(=O)Nc1nc(-c2ccccc2)cs1 (centres undefined)	-7	nt
O=C1Nc2ccccc2/C1=C/C(=O)c1ccc(Cl)cc1	65*	65*
CCC(Sc1nc2c(sc3ccccc32)c(=O)n1CCc1ccccc1)C(=O)N1CCOCC1 (centres undefined)	-6	-1
Cn1cc(C2=C(c3cn(CCCSC(=N)N)c4ccccc34)C(=O)NC2=O)c2ccccc21	56*	4
CCOC(=O)c1c(C)nsc1Nc1cc(C)ccc1C	2	0
Cc1nc(-c2ccc(S(=O)(=O)N3CCCc4ccccc43)s2)cs1	56*	0
CN(Cc1ccccc1)C(=O)c1cnc2sccn2c1=O	3	nt
O=C(Nc1ccccc1)OCc1ccc(-c2cc(C(F)(F)F)cc(C(F)(F)F)c2)o1	1	0
COc1ccc2[nH]c3c(=O)n(CC(=O)N4CCN(c5ccc(F)cc5)CC4)c(=S)[nH]c3c2c1	-2	4
O=C(CCc1nc2ccccc2[nH]1)NCc1ccc(F)cc1Cl	-1	nt
O=C(/C=C/Sc1ccccn1)c1ccccc1	76*	2
CCC(=O)N1CCc2cc(S(=O)(=O)NC(CC(C)C)C(=O)N3CCC(C)CC3)ccc21 (centres undefined)	-7	nt
CC1CC(=O)[C@]2(C)CC[C@]3(C)C(C(=O)C(O)C4[C@@]5(C)CC[C@H](O)C(C)(C(=O)O)C5CC[C@]43C)C2C1C (some centres undefined)	106*	3
COC(=O)c1ccc(/C=C2/Oc3ccccc3N(Cc3ccccc3F)C2=O)cc1	2	-1
COc1cc(Nc2nc(SCC(=O)c3ccc(O)c(O)c3)nc3ccccc23)cc(OC)c1	5	0
C=C(C)C(=O)O[C@H]1[C@H]2C(=C)C(=O)O[C@@H]2C[C@@H](C)/C=C/C(=O)[C@](C)(O)[C@@H]1OC(=O)C(=C)C	72*	2
CC(=O)NCCSc1nc(-c2cccs2)cc(-c2ccc(F)cc2)c1C#N	-9	10*
COc1ccc2cc3cc(C(=O)NCCCN4CCCCCC4)sc3nc2c1	2	nt
Cc1ccc(SCc2cc(=O)[nH]c(Nc3nc(C)c4ccccc4n3)n2)cc1	-1	1
CC1(C)CC(=O)C=C(Sc2nc3cc(Cl)ccc3s2)C1	69*	0
O=c1cc(N2CCOCC2)oc2c(-c3ccccc3)cccc12	5	11*
CC(C)(C)c1ccc(S(=O)(=O)Nc2ccc3[nH]c(=O)[nH]c3c2)cc1	5	nt
O=S(=O)(c1ccc(-c2csc(Nc3ccc(Br)cc3)n2)cc1)N1CCCCC1	9	15*
SMILES	BJeLR viab HTS	A1 inhib
C[C@@H]1CC[C@]2(C(=O)O)CC[C@]3(C)C(=CCC4[C@@]5(C)CC[C@@H](O)[C@](C)(C(=O)O)C5CC[C@]43C)C2[C@H]1C (some centres undefined)	nt	0
COc1cc(OC)cc(-c2nc(N)c3c(C)c(-c4ccc(OC)c(OC)c4)sc3n2)c1	1	10*
CN(C)c1ccc(CNc2ccc3c(c2)ncn3-c2ccccc2)cc1	-2	nt
CCc1ccc(NC(=O)Nc2nnc(N(CC)c3ccccc3)s2)cc1	4	nt
Cc1cc[n+](Cc2ccccn2)c(N)c1	6	0
O=C(CCC(=O)Nc1ccc(F)cc1)Nc1ccc(F)cc1	1	1
C=C1C(=O)O[C@H]2[C@H]1[C@@H](OC(=O)C(C)(O)C(C)Cl)C(OC(C)=O)/C(C(=O)OC)=C\CC[C@@]1(C)O[C@H]21 (some centres undefined)	85*	2
CC1=Nc2cc(C(=O)NCc3ccc(C)cc3)ccc2Sc2ccccc21	-11	nt
C[C@@H]1C[C@H]2OCC3=CCC[C@H]([C@]1(CC(O)c1ccoc1)C(=O)O)[C@]32CO (some centres undefined)	92*	0
COc1cc([C@@H]2c3cc4c(cc3[C@H](O)[C@H]3COC(=O)[C@H]23)OCO4)cc(OC)c1OC	54*	2
C=C(C)C(=O)O[C@H]1[C@H]2C(=C)C(=O)O[C@@H]2C[C@@H](C)[C@@H]2O[C@@H]2C(=O)[C@](C)(O)[C@@H]1OC(C)=O	32	1
O=C(CSc1nc2c([nH]c3ccccc32)c(=O)n1-c1cccc(Cl)c1)N1CCCCCC1	6	nt
CC(C)c1c(O)ccc2c1CCC1C(C)(C)CCC[C@]21C (some centres undefined)	5	43*
CCOc1ccc(C(=O)NCC(=O)n2nc(C)cc2C)cc1	1	-4
C[C@@H]1O[C@@H](O[C@H]2[C@H](O[C@H]3[C@H](O)[C@@H](C(=O)O)O[C@@H](O[C@H]4CC[C@@]5(C)C(CC[C@]6(C)C5CC[C@]57OC[C@@]8(CCC(C)(C)CC85)[C@H](O)C[C@]76C)C4(C)C)[C@@H]3O[C@@H]3O[C@H](CO)[C@@H](O[C@@H]4OC[C@@H](O)[C@H](O)[C@H]4O)[C@H](O)[C@H]3O)O[C@H](CO)[C@H](O)[C@@H]2O)[C@H](O)[C@H](O)[C@H]1O (some centres undefined)	6	-1
